One assay has as its target CTLA4. Put plainly: pooled miR-30 sensor sort-seq; sequence = guide strand. Conditions: shRNA.
In turn, TAAATCTGGGTTCCGTTGCCTA displayed a sensor-assay potency score (higher = more potent) of -0.995.

TACATGAGCTCCACCTTGCAGA came in with a sensor-assay potency score (higher = more potent) of -0.733.

The sequence TCATCTAGGAAGGTCAACTCAT returned a sensor-assay potency score (higher = more potent) of -0.426.

Take TTTCTTTAGCATTTTGCTCAAA: the sensor-assay potency score (higher = more potent) is -0.998.

TCAATTACATAAATCTGGGTTC had a sensor-assay potency score (higher = more potent) of -0.428.

Regarding TTTCACATTCTGGCTCTGTTGG, the sensor-assay potency score (higher = more potent) is -0.615.

On to TACTCACACACAAAGCTGGCGA, for which the sensor-assay potency score (higher = more potent) was 0.197.

The sequence TTTAGCAATTACATAAATCTGG had a sensor-assay potency score (higher = more potent) of 0.216.

Take TTACATAAATCTGGGTTCCGTT: the sensor-assay potency score (higher = more potent) was -0.355.

For the sequence TTTGCTCAAAGAAACAGCTGTG, the sensor-assay potency score (higher = more potent) was determined as 0.483.

For another assay, the target named is CTNNAL1. The description is as above. Conditions: shRNA.
The sequence TTCATTAAGACTGTGACTGATT had a sensor-assay potency score (higher = more potent) of 0.0876.

For TTGTAACTGAGACCCATCCGTT, the sensor-assay potency score (higher = more potent) was -0.457.

As for TTCAGCAGCAGAAATTATCTGT, the sensor-assay potency score (higher = more potent) is 0.229.

The sequence TAGTTGATGAATTAAATCCTGG gave a sensor-assay potency score (higher = more potent) of -0.667.

As to TTATTTGTAACTGAGACCCATC, the sensor-assay potency score (higher = more potent) is -0.547.

Consider TTTCTTGATGTTATTATCTGTT, for which the sensor-assay potency score (higher = more potent) is -0.648.

Turning to TTGTTTTCTTGCTTTGAGCTTG, the sensor-assay potency score (higher = more potent) is 0.085.

The sequence ATTTTGTCTATCTCCACTCAGA gave a sensor-assay potency score (higher = more potent) of -0.843.

For the sequence TCGACAGGTCTCAACAAGCTGC, the sensor-assay potency score (higher = more potent) was -0.481.

TTGTCTTCGTAATACACTTGTC came in with a sensor-assay potency score (higher = more potent) of -0.611.

The sequence TTCATTTCCAAATTGACTGAAT displayed a sensor-assay potency score (higher = more potent) of 0.0043.

For TTGAACACTGGAAGTAAGCTTT, the sensor-assay potency score (higher = more potent) stood at 0.00936.

In the next assay the target is CTNNBIP1. The assay is described as above. Conditions: shRNA.
The sequence TCGGACCTTCTGCTGAATGTAC had a sensor-assay potency score (higher = more potent) of -1.3.

Sequence CTGAATGTACATCTCCTCCGGA displayed a sensor-assay potency score (higher = more potent) of -0.773.

For the sequence TTGATATCAGCAGAACACCTGC, the sensor-assay potency score (higher = more potent) is -0.0972.

Take ATAGGTGCGCAGGAACTCCTCC: the sensor-assay potency score (higher = more potent) was -0.215.

In turn, TTGACCACCCCTGCATAGGTGC showed a sensor-assay potency score (higher = more potent) of -1.01.

Take TTCTGCTGAATGTACATCTCCT: the sensor-assay potency score (higher = more potent) was -0.0119.

As to TGAATGTACATCTCCTCCGGAC, the sensor-assay potency score (higher = more potent) is -0.75.

TCTCCTCCGGACTCTTCCCGGG showed a sensor-assay potency score (higher = more potent) of -0.954.

With TGGCTGTCAGGTTTGATCCCAT, the sensor-assay potency score (higher = more potent) is -0.741.

ATCTCCTCCGGACTCTTCCCGG registered a sensor-assay potency score (higher = more potent) of -1.21.

The sequence TGATCCCATCTTCCGCAGCATG showed a sensor-assay potency score (higher = more potent) of -1.86.

TCTGCTGAATGTACATCTCCTC came in with a sensor-assay potency score (higher = more potent) of -0.574.

The target in another assay is CTNNBL1. Described as above. Conditions: shRNA.
As to ATCTCTGTCAATAATCTGCAGC, the sensor-assay potency score (higher = more potent) was -0.982.

In turn, TTAAACACGGATAACTGCTGAA gave a sensor-assay potency score (higher = more potent) of -0.397.

The sequence TGAACTTCTCTGGATTGTCTGG returned a sensor-assay potency score (higher = more potent) of -0.725.

In the case of TATCGTGTCCGAGCAAGCCGAG, the sensor-assay potency score (higher = more potent) is -1.14.

For TACAGCATTCAGCTCCACCAGA, the sensor-assay potency score (higher = more potent) is -0.685.
Further: reference of the scale not given here.
